This passage reports composite z-score and z-score results from PubChem BioAssay.

The source made the active and inactive calls. Unless noted, the rule behind the calls is not given here.

Test [1] can be described thus: compounds binding Alexa647 anti-His antibody – biochemical, small-molecule microarray, 635 nm fluorescence, artefact control for SMM control protein annotation, primary screen (AID 1128).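 Note: score merges feature fluorescence with signal-to-noise for each printed compound spot.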 Particulars: higher = more signal.
Test [2] has as its system Human papillomavirus type 1a E7 protein (residues 1-88). Kind of test: HPV1a E7 small-molecule binders, primary screen, biochemical, small-molecule microarray, residues 1-88, 635 nm (AID 1129). As to conditions: small-molecule microarray binding, fluorescence 635 nm; higher = more signal.
The target of test [3] is Focal adhesion kinase 1 (Homo sapiens) (UniProt Q05397). Kind of test: PTK2 protein binding on printed compound slides – biochemical, small-molecule microarray, 635/667 nm fluorescence, BSA, DTT, primary screen (AID 1130).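 Note: composite of spot emission at 667 nm and signal to noise over triplicate slides.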 As to conditions: 635 nm fluorescence, higher = more signal.
The test system of test [4] is Fibrinogen (Alexa647-labelled). Briefly: Alexa647-fibrinogen binding to printed small molecules – biochemical, small-molecule microarray, 635/667 nm fluorescence, artefact control for SMM control-protein annotation, profiling panel (AID 1131).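 Note: z-score merges 667 nm fluorescence with per-spot signal-to-noise over triplicate slides.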 As to conditions: fibrinogen-A647 binding fluorescence, higher = more signal.
The target of test [5] is Follistatin (Homo sapiens) (UniProt P19883). Briefly: FST protein binding to printed compounds – biochemical, small-molecule microarray, 635/667 nm fluorescence, primary screen (AID 1132). As to conditions: 635 nm fluorescence, higher = more signal.
Test [6] concerns the target Fibroblast growth factor 2 (Homo sapiens) (UniProt P09038). Kind of test: basic fibroblast growth factor binding to printed compounds – biochemical, small-molecule microarray, 635/667 nm fluorescence, primary screen (AID 1133). Particulars: FGF2, fluorescence 635/667, higher = more signal.
Test [7] is described as follows: JC-1 mitochondrial potential readout, lung cancer cells – cell-based, A549, JC-1 fluorescence, basal, 24 h, 100 nL, profiling panel (AID 1138).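 Note: A549 lung adenocarcinoma cells under basal conditions with no added stimulus; test concentration not given here.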 As to conditions: higher = more signal.
Another test has as its system Lefty1. Briefly: Lefty1 protein binding to printed compounds – biochemical, small-molecule microarray, 635/667 nm fluorescence, primary screen (AID 1139). As to conditions: fluorescence 635/667, higher = more signal.
Test [8] deals with wheat germ agglutinin (Triticum aestivum), Alexa647-labelled. Kind of test: Alexa647-WGA lectin binding to printed small molecules – biochemical, small-molecule microarray, 635/667 nm fluorescence, artefact control for SMM control-protein annotation, profiling panel (AID 1140).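 Note: score merges 667 nm feature emission with signal to noise over triplicate slides.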 Particulars: WGA-A647 binding, 635 nm fluorescence, higher = more signal.
Test [9] addresses Luciferin 4-monooxygenase (Photinus pyralis) (UniProt P08659). Kind of test: inhibition of purified Photinus pyralis luciferase – biochemical, luminescence, purified enzyme, 2006 set, primary screen (AID 1141).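 Note: cell-free assay with purified firefly luciferase at 100 ng per well in PBS; test concentration not given here.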 As to conditions: purified firefly luciferase, SteadyGlo luminescence, 30 min; higher = more signal, called active from +8 up or from −8 down.
Test [10] relates to Wnt5a (protein binding on small-molecule microarray). Kind of test: small molecules binding Wnt5a protein – biophysical, small-molecule microarray, 635/667 nm fluorescence, primary screen (AID 1142).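 Note: fluorescence read at 667 nm with signal to noise per printed feature.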 Particulars: 635 nm fluorescence, higher = more signal.
The nature of test [11]: ATP-based viability of Huh7 replicon cells – cell-based, CellTiter-Glo luminescence, basal, 48 h, cytotoxicity control for HCV replication inhibitor project, primary screen (AID 1143).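 Note: Huh7 hepatoma cells carrying a hepatitis C replication reporter with no stimulus; test concentration not given here.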 As to conditions: higher = more signal, called active from +8 up or from −8 down. (In antiviral work, replicon cells carry a viral genome segment that copies itself.)
The nature of test [12]: Pseudomonas biofilm growth suppression – PAO1 strain, BacTiter-Glo luminescence, LB-PBS, primary screen (AID 1144). Particulars: P. aeruginosa PAO1 biofilm, 12 h, higher = more signal.
The nature of test [13]: basal CRE-LacZ reporter activity in PC12 – cell-based, unstimulated, primary screen (AID 1145). Particulars: no forskolin, luminescence, 4.5 h, higher = more signal, called active from +8 up or from −8 down.
The nature of test [14]: forskolin-driven CRE-LacZ activity in PC12 – cell-based, CRE-LacZ reporter, forskolin-stimulated, primary screen (AID 1146).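 Note: PC12 cells with 6xCRE LacZ reporter stimulated by forskolin 10 µM; beta-galactosidase reporter signal reflecting CREB driven transcription.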 As to conditions: luminescence, 4.5 h, higher = more signal, called active from +8 up or from −8 down.
In test [15] the target is Streptavidin (Streptomyces avidinii) (UniProt P22629). Kind of test: compounds binding control protein streptavidin – biophysical, small-molecule microarray, 635/667 nm fluorescence, artefact control for SMM compound annotation, primary screen (AID 1147).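 Note: signal reflects streptavidin binding to arrayed compounds as a control protein.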 Particulars: higher = more signal.
A short description of test [16]: probe aInhba binding on compound microarray – biochemical, small-molecule microarray, 635/667 nm fluorescence, primary screen (AID 1148).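 Note: score merges 667nm spot fluorescence with signal-to-noise for antibody binding to printed compounds.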 Particulars: higher = more signal.
Test [17] deals with Torsin-1A (Homo sapiens) (UniProt O14656). Briefly: TOR1A wild-type binding on microarray – cell lysate, small-molecule microarray, lysate, 635/667 nm, primary screen (AID 1149). As to conditions: COS7 hTOR1A-WT lysate, 635 nm fluorescence, higher = more signal.
Test [18] has the same target. Kind of test: torsin A mutant lysate binding on microarrays – cell lysate, small-molecule microarray, COS7 lysate, 635/667 nm fluorescence, primary screen (AID 1150).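 Note: score pools 667 nm emission and signal to noise measuring lysate protein binding.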 As to conditions: COS7 hTOR1A mutant lysate, 635 nm fluorescence, higher = more signal.
For test [19], the system named is Sonic hedgehog protein (Shh). Briefly: Sonic hedgehog microarray binding compounds – biochemical, small-molecule microarray, 635/667 nm fluorescence, primary screen (AID 1151).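 Note: Shh protein binding to compounds spotted on small-molecule microarray slides; score combines spot fluorescence intensity with signal-to-noise across triplicate slides.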 As to conditions: 635 nm fluorescence, higher = more signal.

Chain of Follistatin (Homo sapiens) (P19883 whole entry, looked up): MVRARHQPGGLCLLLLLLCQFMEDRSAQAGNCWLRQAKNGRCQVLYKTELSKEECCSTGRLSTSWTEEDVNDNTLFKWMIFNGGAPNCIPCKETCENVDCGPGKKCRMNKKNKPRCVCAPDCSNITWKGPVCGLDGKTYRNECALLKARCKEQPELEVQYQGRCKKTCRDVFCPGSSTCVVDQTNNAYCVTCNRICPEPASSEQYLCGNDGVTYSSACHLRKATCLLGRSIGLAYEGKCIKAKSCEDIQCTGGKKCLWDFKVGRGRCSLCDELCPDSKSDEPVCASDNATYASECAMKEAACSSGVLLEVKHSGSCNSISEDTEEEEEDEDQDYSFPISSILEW
Chain of Torsin-1A (Homo sapiens) (O14656 whole entry, looked up): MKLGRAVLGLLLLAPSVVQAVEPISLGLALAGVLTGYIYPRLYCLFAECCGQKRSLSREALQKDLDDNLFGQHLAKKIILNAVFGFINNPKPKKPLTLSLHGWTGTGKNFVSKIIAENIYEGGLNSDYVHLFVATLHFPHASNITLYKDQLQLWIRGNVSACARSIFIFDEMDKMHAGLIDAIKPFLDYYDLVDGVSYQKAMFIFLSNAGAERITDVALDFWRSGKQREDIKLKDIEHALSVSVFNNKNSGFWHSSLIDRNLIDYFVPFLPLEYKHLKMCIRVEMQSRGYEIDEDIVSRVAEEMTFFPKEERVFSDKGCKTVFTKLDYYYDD
Chain of Focal adhesion kinase 1 (Homo sapiens) (Q05397 whole entry, looked up): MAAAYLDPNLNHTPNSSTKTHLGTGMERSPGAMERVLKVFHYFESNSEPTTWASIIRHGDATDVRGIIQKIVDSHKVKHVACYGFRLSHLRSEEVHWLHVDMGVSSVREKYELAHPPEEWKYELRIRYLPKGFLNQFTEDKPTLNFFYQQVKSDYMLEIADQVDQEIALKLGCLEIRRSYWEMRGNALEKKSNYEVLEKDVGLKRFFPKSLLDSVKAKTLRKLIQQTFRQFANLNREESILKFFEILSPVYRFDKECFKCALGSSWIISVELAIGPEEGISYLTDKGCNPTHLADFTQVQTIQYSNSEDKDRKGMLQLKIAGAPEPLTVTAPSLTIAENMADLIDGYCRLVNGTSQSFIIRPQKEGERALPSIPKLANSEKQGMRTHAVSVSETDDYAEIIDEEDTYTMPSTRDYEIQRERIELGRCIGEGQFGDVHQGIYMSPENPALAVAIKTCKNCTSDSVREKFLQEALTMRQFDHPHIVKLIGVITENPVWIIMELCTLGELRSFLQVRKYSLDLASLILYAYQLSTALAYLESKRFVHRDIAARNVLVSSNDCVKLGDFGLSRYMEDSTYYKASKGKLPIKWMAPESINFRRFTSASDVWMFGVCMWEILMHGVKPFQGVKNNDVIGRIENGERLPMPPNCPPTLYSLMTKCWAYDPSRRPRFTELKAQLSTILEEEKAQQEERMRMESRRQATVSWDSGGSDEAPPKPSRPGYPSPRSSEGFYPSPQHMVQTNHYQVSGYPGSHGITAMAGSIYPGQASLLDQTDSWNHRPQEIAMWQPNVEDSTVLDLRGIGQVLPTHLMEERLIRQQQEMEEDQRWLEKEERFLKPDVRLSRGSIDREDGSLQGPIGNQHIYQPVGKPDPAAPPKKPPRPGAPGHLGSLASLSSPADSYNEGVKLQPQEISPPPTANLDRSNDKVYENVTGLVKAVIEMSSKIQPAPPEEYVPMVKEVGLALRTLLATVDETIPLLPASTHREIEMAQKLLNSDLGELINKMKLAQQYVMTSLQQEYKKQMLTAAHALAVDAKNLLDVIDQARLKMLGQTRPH
Chain of Luciferin 4-monooxygenase (Photinus pyralis) (P08659 whole entry, looked up): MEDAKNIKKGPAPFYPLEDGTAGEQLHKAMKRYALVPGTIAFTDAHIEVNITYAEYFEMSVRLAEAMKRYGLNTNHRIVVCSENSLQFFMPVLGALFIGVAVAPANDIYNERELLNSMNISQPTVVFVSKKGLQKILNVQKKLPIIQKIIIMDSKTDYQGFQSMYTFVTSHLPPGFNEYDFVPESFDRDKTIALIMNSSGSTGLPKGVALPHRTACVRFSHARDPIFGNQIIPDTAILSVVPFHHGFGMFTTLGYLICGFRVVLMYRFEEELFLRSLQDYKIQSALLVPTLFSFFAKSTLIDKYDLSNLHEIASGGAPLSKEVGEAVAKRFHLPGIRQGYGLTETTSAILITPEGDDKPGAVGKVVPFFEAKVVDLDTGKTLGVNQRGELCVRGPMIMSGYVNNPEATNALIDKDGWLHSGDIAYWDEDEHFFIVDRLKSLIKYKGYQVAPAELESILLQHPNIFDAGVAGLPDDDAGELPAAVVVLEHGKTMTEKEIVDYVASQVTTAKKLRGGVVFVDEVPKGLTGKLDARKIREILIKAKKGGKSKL
Chain of Streptavidin (Streptomyces avidinii) (P22629 whole entry, looked up): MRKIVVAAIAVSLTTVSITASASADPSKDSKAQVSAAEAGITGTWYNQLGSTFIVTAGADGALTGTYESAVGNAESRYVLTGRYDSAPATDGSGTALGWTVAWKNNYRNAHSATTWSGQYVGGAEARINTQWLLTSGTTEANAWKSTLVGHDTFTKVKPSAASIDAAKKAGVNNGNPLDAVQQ
Chain of Fibroblast growth factor 2 (Homo sapiens) (P09038 whole entry, looked up): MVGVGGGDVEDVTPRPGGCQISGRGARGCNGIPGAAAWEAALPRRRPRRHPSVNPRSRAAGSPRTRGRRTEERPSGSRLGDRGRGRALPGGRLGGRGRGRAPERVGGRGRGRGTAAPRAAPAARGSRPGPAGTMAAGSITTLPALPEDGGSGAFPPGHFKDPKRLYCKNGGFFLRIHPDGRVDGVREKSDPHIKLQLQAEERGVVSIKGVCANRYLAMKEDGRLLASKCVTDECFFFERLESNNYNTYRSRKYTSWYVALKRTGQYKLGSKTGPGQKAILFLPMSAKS

As for `CC(C)(C)OC(=O)CC[C@]1(C(=O)NCc2ccccc2)N=C(c2ccc(OCCCO)cc2)O[C@H]1c1ccccc1CN=[N+]=[N-]`, the composite z-score was 2 in test [1]; 1.23 in [2]; -0.221 in test [3]; 0.985 in [4]; 1.48 in test [5]; 1.75 in [6]. Moreover, the composite z-score in the test with Lefty1 came to 1.33; in [8], 0.571; in [10], 1.3; in [15], 1.2; in [16], 0.138; in the test with Torsin-1A (Homo sapiens) [17] it was 0.245. Also, the values for the composite z-score (in the test with Torsin-1A (Homo sapiens) [18]; in [19]) were 0.895 and 1.36, respectively. Moreover, the z-score in [7] is 2.45; in [9] it was -2.11 (inactive); in [11], -3.05 (inactive); in test [12] it was -0.368 (inactive); in [13], 0.344 (inactive); in test [14], -0.156 (inactive).
Turning to `COCCOC(=O)N1C(=O)[C@@]2(c3cc(C#CCNC(N)=O)ccc31)[C@H](C(=O)N1CCc3cc(OC)c(OC)cc3C1)[C@H]1C(=O)O[C@H](c3ccccc3)[C@H](c3ccccc3)N1[C@@H]2c1ccccc1OCCO`, the composite z-score stood at 1.16 in [1]; 0.778 in [2]; 0.378 in test [3]; 0.757 in test [4]; 1.2 in [5]; 1.48 in test [6]. The composite z-score with Lefty1 was 0.716; in test [8], 0.524; in test [10] it was 0.358; in test [15], 0.639; in test [16], 0.0301; with Torsin-1A (Homo sapiens) [17], 0.969. Also, the composite z-score in the test with Torsin-1A (Homo sapiens) [18] was found to be 0.498; in test [19] it was 1.81. The z-score in test [7] is -1.12; in test [9] it was -0.709 (inactive); in test [11], -2.32 (inactive); in [12], -0.772 (inactive); in test [13], 0.0776 (inactive); in [14], -0.979 (inactive).
With `O=C(N1CCCCC1)[C@@]1(CCS(=O)(=O)c2ccccc2)COC(c2ccc(OCCCO)cc2)=N1`, the composite z-score is 2.55 in [1]; 1.22 in test [2]; 0.298 in [3]; 0.839 in test [4]; 1.4 in test [5]; 1.52 in test [6]. Also, the composite z-score in the test with Lefty1 worked out at 0.126; in test [8], 0.848; in [10], 1.17; in test [15], 1.31; in test [16], 0.421; in the test with Torsin-1A (Homo sapiens) [17], 1.19. Also, the composite z-score in the test with Torsin-1A (Homo sapiens) [18] is 0.496; in test [19], 0.447. Besides, the z-score in test [7] is 0.32; in test [9] it was -0.0825 (inactive); in [11] it was -2.3 (inactive); in [12], 0.514 (inactive); in test [13], 0.62 (inactive); in [14], -0.334 (inactive).
For `CC(C)[Si](C#C[Si](C(C)C)(C(C)C)C(C)C)(O[C@H](C)c1cn([C@H](CO)Cc2ccccc2)nn1)C(C)C`, the composite z-score in test [1] was 0.0517; in test [2], 0.209; in [3], 0.21; in test [4], 0.259; in [5] it was -0.093; in test [6], 0.288. Also, the composite z-score in the test on Lefty1 is 0.412; in [8] it was 0.141; in test [10], -0.0305; in test [15], 0.291; in test [16] it was -0.234; in the test with Torsin-1A (Homo sapiens) [17], 0.238. Also, the composite z-score was found to be 0.144 with Torsin-1A (Homo sapiens) [18] and 0.341 in [19]. The z-score in test [7] was 0.476; in test [9], -1.03 (inactive); in [11], -0.43 (inactive); in test [12], -1.52 (inactive); in test [13], -0.463 (inactive); in test [14], -0.531 (inactive).
With `CC(CO)N1C(=O)[C@@H]2[C@H]3C(=O)OCC=C[C@H]3OC23C=CCN(CCN2CCOCC2)C(=O)[C@@H]13` (stereo not given in full), the composite z-score in [1] was 1.01; in [2], -0.549; in [3], -0.568; in [4] it was -1.3; in [5], 0.207; in test [6] it was -0.443. Moreover, the composite z-score in the test on Lefty1 is 0.27; in [8] it was 0.11; in test [10], 0.0471; in test [15], -0.418; in test [16], -0.314; in the test with Torsin-1A (Homo sapiens) [17] it was -0.829. The figures for the composite z-score (in the test with Torsin-1A (Homo sapiens) [18]; in test [19]) were -0.475 and 1.65, respectively. In addition, the z-score in test [7] was 0.659; in test [9] it was -0.531 (inactive); in test [11] it was -0.62 (inactive); in test [12], 1.3 (inactive); in test [13], 0.463 (inactive); in test [14], 0.0027 (inactive).
